These results are taken from PubChem BioAssay AID540333 (Southern Research Specialized Biocontainment Screening …, 2011).

About 320 (3.2%) of roughly 10,000 compounds were called active. No stated cut-off is given here; in the data, active means CPE inhibition mostly above about 9.1% (no sharp cut-off); inactive means mostly below about 7.2%. Only a selection was taken, and actives are over-represented in it overall.

The nature of the assay: Dengue virus cytopathic effect inhibitors, cell-based, CPE readout, HTS (AID 540333). Conditions: Dengue virus CPE inhibition in host cells, at 20 µM; active compounds read high.
For the molecule `COc1cc(/C=C2\C(=O)N(c3ccccc3)N=C2C)ccc1Oc1ccc([N+](=O)[O-])cc1[N+](=O)[O-]`, the CPE inhibition is 12.3% (active).

For the molecule `CC1CCCCC1NC(=S)NC(=O)c1ccccc1Br` (stereo not given), the CPE inhibition was 0.915% (inactive). Regarding `COC(=O)CN1C(c2cccc(Cl)c2)=Nc2ccc(Cl)cc2C1c1ccccc1` (stereo not given), the CPE inhibition was 14.1% (active).

In the case of `Cc1ccc(-c2cc(C(=O)N/N=C/c3ccco3)n[nH]2)s1`, the CPE inhibition entry is “inactive”.

In the case of `NS(=O)(=O)c1ccc(NC(=S)NCc2ccccc2Cl)cc1`, the CPE inhibition was 1.7% (inactive). For the molecule `COc1cccc(NC(=O)CCSc2ccc(C)cc2)c1`, the CPE inhibition entry was “inactive”.

Consider `O=C(NC(=S)N1CCN(c2ccc([N+](=O)[O-])cc2)CC1)c1ccccc1F`, for which the CPE inhibition was 1.42% (inactive). With `COc1cccc(N2C(C(C)=O)=NN(c3ccccc3)C2c2ccc(N3CCOCC3)cc2)c1` (stereo not given), the CPE inhibition is 2.42% (inactive).

For `CS(=O)(=O)N(CC(=O)N/N=C/c1ccco1)c1ccccc1Br`, the CPE inhibition is 0.19% (inactive). With `O=C(N/N=C/c1ccc(-c2ccccc2[N+](=O)[O-])o1)[C@H]1C[C@@H]1c1ccccc1`, the CPE inhibition entry is “inactive”. On to `O=C(Nc1cc(Cl)cc(Cl)c1)C(c1ccccc1)N1CCCCC1` (stereo not given), for which the CPE inhibition was 3.29% (inactive).

Take `COC(=O)N(NC(=O)C(O)(c1ccccc1)c1ccccc1)c1ccc(C)cc1`: the CPE inhibition was 61.4% (active). In the case of `Cc1ccc(NC(=O)CSc2nnc(-c3cccs3)o2)cc1S(=O)(=O)N1CCCCC1`, the CPE inhibition entry is “inactive”. Next, `C/C(=N\NC(=O)CN(c1ccccc1Br)S(C)(=O)=O)c1ccc2c(c1)OCCO2`: 0.855% (inactive). Next, `CCOC(=O)c1c(NC(=O)C2(C)Cc3ccccc3C(=O)O2)sc2c1CCCC2` (stereo not given): 4.8% (inactive). Consider `C=CCC(C(=O)Oc1c(C(C)(C)C)cc(C)cc1C(C)(C)C)c1ccccc1` (stereo not given), for which the CPE inhibition was 12.5% (active). Next, `c1ccc(NCc2nc3ccccc3n2CCOc2ccccc2)cc1`: 0.715% (inactive); `O=C(CON=C1c2ccccc2-c2ccccc21)NC12CC3CC(CC(C3)C1)C2`: 6.95% (inactive). In the case of `COc1ccccc1NS(=O)(=O)c1cccc(C(=O)N/N=C/c2ccc3c(c2)OCCO3)c1`, the CPE inhibition entry is “inactive”. As for `CC(=O)CC[C@@H](C)O[C@@H]1OC(C)[C@H](O)CC1O` (stereo not given in full), the CPE inhibition is 0.175% (inactive). For the molecule `COc1cccc(NC(=O)CN(C)C(=O)COc2ccc3ccccc3c2)c1`, the CPE inhibition is 0.135% (inactive). As for `CC(C)(C)[C@H]1C=C(C(=O)NCc2ccccc2)O[C@@H](OCCCCO)C1`, the CPE inhibition is 0.655% (inactive). Next, `CC(C)Oc1cccc(C(=O)NC(=S)NCc2cccnc2)c1`: 2.73% (inactive); `Cc1ccc(OCC(=O)NCC(=O)Nc2ccc(F)c(F)c2F)c([N+](=O)[O-])n1`: 0.32% (inactive); `Cc1ccc(C(C(=O)NC2CCCCC2)N(C(=O)Cc2c[nH]c3ccccc23)c2ccccc2C)o1` (stereo not given): 3.84% (inactive). In the case of `O=S(=O)(c1ccc(F)cc1)N1CCN(C(=S)NCc2ccco2)CC1`, the CPE inhibition is 0.8% (inactive).

Consider `COc1ccc2[nH]c(=O)c(CN(Cc3cccs3)C(=S)Nc3cccc(C)c3)cc2c1`, for which the CPE inhibition is 9.5% (active). Next, `CC(C)(C)c1ccc(-c2ccc3c(c2)S(=O)(=O)c2ccccc2C3=O)cc1`: 2.16% (inactive).

Take `Cc1cccc(OCCCC(=O)Nc2ccc(N(C)C)cc2)c1`: the CPE inhibition was 0.66% (inactive).

Consider `CC(C)(C)CNC(=O)c1cccc2c1C(=O)c1ccc(N3CCCC3)cc1S2(=O)=O`, for which the CPE inhibition was 0.02% (inactive). As for `CN(C)c1ccc(P(=O)(Nc2ccccc2)N2CCOCC2)c(NC(=O)c2cccs2)c1` (stereo not given), the CPE inhibition is 2.15% (inactive). As for `Cc1ccc(NNC(=O)C(O)(c2cccc(C(F)(F)F)c2)c2cccc(C(F)(F)F)c2)cc1`, the CPE inhibition is 7.56% (inactive). Next, `Cc1ccc(S(=O)(=O)N2CCCCCC2)cc1[N+](=O)[O-]`: “inactive”. As to `COc1cc(C(=O)Nc2nc(-c3cc(C)ccc3C)c(C)s2)ccc1OCC(=O)Nc1ccc(F)cc1`, the CPE inhibition was 14.4% (active).

For the molecule `CC(C)OC(=O)c1c(NC(=O)CCC(=O)O)sc2c1CCCCC2`, the CPE inhibition entry is “inactive”.

For the molecule `COc1ccc(CCN2C(=O)NC(NC(C)=O)(C(F)(F)F)C2=O)cc1OC` (stereo not given), the CPE inhibition is 0.945% (inactive). As to `COc1ccc(CN2C(=O)/C(=C/c3ccncc3)SC2=S)cc1`, the CPE inhibition entry was “inactive”. On to `CCOC(=O)C1=C(Nc2ccccc2)CC(C)(O)C(C(=O)OCC)C1c1ccccc1` (stereo not given), for which the CPE inhibition was 0.14% (inactive). For `CC1(C)C(C=C(Cl)Cl)C1C(=O)N(Cc1ccccc1Cl)C1CCS(=O)(=O)C1` (stereo not given), the CPE inhibition is 29.9% (active). As to `Cc1cc(C)c2[nH]c(=O)c(CN(Cc3cccs3)C(=S)NCc3ccco3)cc2c1`, the CPE inhibition was 4.37% (inactive). Regarding `FC(F)Oc1ccccc1NC(=S)Nc1cccc(Cl)c1Cl`, the CPE inhibition was 0.195% (inactive). `CCOC(=O)c1c(C)nc2ccc(Cl)cc2c1-c1ccccc1`: the CPE inhibition was 0.765% (inactive). In the case of `Cc1ccccc1OCC(=O)N/N=C1\SCC(=O)N1Cc1ccccc1`, the CPE inhibition entry was “inactive”. Next, `Cc1nn(-c2ccccc2)c(Cl)c1/C=N/NC(=O)c1cccnc1`: 4.37% (inactive). Consider `CC(=O)Nc1ccc(S(=O)(=O)NCC(=O)OCC(=O)NC(=O)C2CCCCC2)cc1`, for which the CPE inhibition is 0.165% (inactive). With `CC1CCC(=NNc2ccc(C(F)(F)F)cc2[N+](=O)[O-])CC1` (stereo not given), the CPE inhibition was 0.085% (inactive).

On to `CC(C)COP(=O)(c1ccc(N(C)C)cc1)C(Nc1ccccc1)c1cccnc1` (stereo not given), for which the CPE inhibition was 0.73% (inactive). With `COc1ccc(NCc2ccc([N+](=O)[O-])s2)cc1`, the CPE inhibition was 16.8% (active). As to `O=C(NC(=S)Nc1ccccn1)c1ccco1`, the CPE inhibition was 1.33% (inactive). `CC(C)=NOC(=O)c1ccc(-c2ccccc2)cc1`: the CPE inhibition was 0.26% (inactive).

Regarding `CCOc1ccc(NCc2nnc(SCc3ccc(Cl)cc3)n2-c2ccccc2)cc1`, the CPE inhibition is 15.5% (active). Next, `CC(=O)c1ccc(NC(=O)CN2C(=O)/C(=C/C=C/c3ccccc3)SC2=S)cc1`: 0.165% (inactive); `Cc1cccc(C)c1-n1c(SCC(=O)N2CC(=O)Nc3ccccc32)nc2ccccc2c1=O`: 1.7% (inactive). Take `Cc1cccc(CC(=O)N2CCN=C2SCc2ccc([N+](=O)[O-])cc2)c1`: the CPE inhibition entry is “inactive”. For the molecule `Oc1c(C=C2N=c3ccccc3=N2)sc(=S)n1C1CCCC1`, the CPE inhibition is 0.885% (inactive). With `CC(=O)c1ccc(NC(=O)/C=C/c2ccc(C)cc2)cc1`, the CPE inhibition was 4.66% (inactive). For `CC(NS(=O)(=O)c1ccc2c(c1)OCCCO2)C(=O)O` (stereo not given), the CPE inhibition was 0.55% (inactive).

`COc1cc2c(cc1OC)C(=O)N1[C@H]3c4cc(Cl)ccc4OC[C@@H]3[C@H](c3ccccc3)[C@]1(C)C(=O)N2`: the CPE inhibition was 16.3% (active). Consider `O=C1C=C(c2cc(C(F)(F)F)cc(C(F)(F)F)c2)C[C@@H](c2ccc3c(c2)OCO3)C1`, for which the CPE inhibition was 17.9% (active). Take `O=C(CSc1nc2ccccc2c(=O)n1-c1ccc(F)cc1F)c1c[nH]c2ccccc12`: the CPE inhibition was 2.1% (inactive). Next, `CCOc1ccc(S(=O)(=O)c2c(C(=O)c3ccc(C)cc3)cnc3cc4c(cc23)OCCO4)cc1`: 3.02% (inactive); `CN(CC(=O)Nc1ccc(S(=O)(=O)N2CCCC2)cc1)Cc1ccc(Cl)cc1Cl`: 13.3% (active). Turning to `Cc1ccc(CN2CCN(CC(=O)N/N=C/c3c[nH]c4ccccc34)CC2)cc1`, the CPE inhibition was 0.79% (inactive). For the molecule `COC(=O)CNC(=O)C1Nc2ccc(OC(F)(F)F)cc2C2C=CCC12` (stereo not given), the CPE inhibition was 0.595% (inactive). Turning to `CCOc1cccc(/C=N/NC(=S)Nc2cc(S(=O)(=O)N3CCOCC3)ccc2N2CCOCC2)c1O`, the CPE inhibition result is “inactive”. As to `CC(=O)c1cccc(NC(=O)CCCOc2ccc(C)cc2)c1`, the CPE inhibition result was “inactive”. Next, `CCOC(=O)/C=C/C(=O)OCC(=O)NC(c1ccccc1)c1ccccc1`: 0.285% (inactive). Regarding `COc1ccccc1NC(=O)c1ccc(NS(=O)(=O)c2ccc(F)c(Cl)c2)cc1`, the CPE inhibition result is “inactive”. Next, `CCCCn1c(-c2ccco2)n[nH]c1=S`: 1.02% (inactive). As for `COC(=O)N(NC(=O)C(O)(c1ccccc1)c1ccccc1)c1ccccc1`, the CPE inhibition was 1.2% (inactive).

Take `CC(NC(=O)/C(C#N)=C/c1cn(-c2ccccc2)nc1-c1ccc(F)cc1)c1ccccc1` (stereo not given): the CPE inhibition is 8.04% (active). Next, `CCN1C(=O)[C@H]2[C@@H](c3ccc(C)cc3)N3C(=O)N(c4ccccc4)C(=O)[C@@]3(CC)[C@H]2C1=O`: “inactive”.

As to `CCOc1ccccc1NC(=S)NNS(=O)(=O)c1c(C)cc(C)cc1C`, the CPE inhibition entry was “inactive”.

With `Cc1ccc(-n2c(SCC(=O)N/N=C/c3ccc(C)s3)nnc2-c2ccccc2)cc1`, the CPE inhibition is 6.83% (inactive). Next, `CCCCNc1c(-c2ccc(-c3cccc(Cl)c3)cc2)nc2ccc(Cl)cn12`: 9.97% (active); `Cc1ccc(-n2c(C)cc(/C=N\NC(=O)CC(=O)NC(C)C)c2C)cc1`: “inactive”.

With `NS(=O)(=O)c1cccc(NC(=O)CSc2ncc(C(F)(F)F)cc2Cl)c1`, the CPE inhibition was 3.56% (inactive).

For `Cc1ccnc(NC(=S)NC(=O)c2ccco2)c1`, the CPE inhibition was 0.58% (inactive). Regarding `COc1cc2c(cc1OC)CN(c1nc(CN3CCOCC3)nc3sc4c(c13)CCC(C)C4)CC2` (stereo not given), the CPE inhibition entry was “inactive”. `Cc1cccc(-n2c(SCC(=O)Nc3ncc(Cl)cc3Cl)nc3ccccc32)c1`: the CPE inhibition was 13.7% (active).

On to `Cc1ccc(-n2c(SCC(=O)N3CC(=O)Nc4ccccc43)nc3ccccc3c2=O)cc1`, for which the CPE inhibition is 2.37% (inactive). With `O=C(Nc1cccc(-c2cn3ccccc3n2)c1)c1cccs1`, the CPE inhibition is 0.18% (inactive). In the case of `N#C/C(=C\c1cccs1)c1nc2ccccc2[nH]1`, the CPE inhibition entry was “inactive”. Consider `COc1ccc(NC(=O)CC2(Cc3ccccc3)CCOC(C)(C)C2)cc1` (stereo not given), for which the CPE inhibition result is “inactive”. Take `COc1cccc(/C=C(/C(=O)OCC(=O)NC2CCCC(C)C2C)c2ccccc2)c1` (stereo not given): the CPE inhibition is 28.3% (active). As to `CCN(CC)c1ccc(S(=O)(=O)Nc2cc(Cl)ccc2Cl)cc1NC(=S)NC(=O)C1CCCC1`, the CPE inhibition was 26.9% (active).

In the case of `Cc1ccc(-n2c(=S)[nH]c3nc4c(cc3c2=O)COC(C)(C)C4)cc1`, the CPE inhibition entry was “inactive”.

On to `Fc1ccccc1NC(=S)NCc1ccc2c(c1)OCO2`, for which the CPE inhibition is 0.705% (inactive). Take `COc1ccc(/C=C(\C#N)C(=O)OCC(=O)Nc2c(C)cccc2C)cc1`: the CPE inhibition entry was “inactive”. Regarding `Cc1ccc(S(=O)(=O)Nc2cc(=O)[nH]c(SCc3ccccc3Cl)n2)cc1`, the CPE inhibition entry is “inactive”. As to `Cc1ccc(C)c(S(=O)(=O)Nc2nc(C)c(C(=O)Nc3ccccc3)s2)c1`, the CPE inhibition entry was “inactive”. For the molecule `COc1cccc(NC(=O)CN2C(=O)C(c3ccc(C)cc3)=NC23CCCCCC3)c1`, the CPE inhibition is 3.59% (inactive). Regarding `O=C(NNC(=S)NCc1ccccc1)c1ccc(OC(F)F)cc1`, the CPE inhibition was 0.96% (inactive). Consider `CCOC(=O)c1c(C)[nH]c(C)c1C(=O)CSc1nc2ccccc2c(=O)n1-c1ccc(C)cc1`, for which the CPE inhibition result was “inactive”. In the case of `COc1ccc(-c2nc(NC(=O)c3ccc(OCC(=O)Nc4ccc(F)cc4)c(OC)c3)sc2C)cc1`, the CPE inhibition is 12.6% (active).
